In the supplement of paper PMC10849652 one finds log2 fold change data, which are given here for 36 targets.

Targets with a hit are over-represented here; the source holds about 8,800 in all. About 0.5% of all pairs of compound and target were hits.

UniProt Q06547, sequence (Q06547 whole entry, looked up): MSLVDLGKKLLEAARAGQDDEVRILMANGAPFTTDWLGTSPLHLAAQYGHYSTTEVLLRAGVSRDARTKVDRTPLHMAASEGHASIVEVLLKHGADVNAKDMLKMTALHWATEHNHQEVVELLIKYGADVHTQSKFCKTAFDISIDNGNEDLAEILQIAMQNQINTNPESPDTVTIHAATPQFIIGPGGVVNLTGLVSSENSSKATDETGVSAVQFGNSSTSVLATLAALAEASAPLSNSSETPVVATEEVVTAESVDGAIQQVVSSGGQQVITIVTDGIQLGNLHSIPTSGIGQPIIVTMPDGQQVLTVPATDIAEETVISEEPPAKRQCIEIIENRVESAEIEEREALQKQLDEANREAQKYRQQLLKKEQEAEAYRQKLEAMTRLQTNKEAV
UniProt Q13409, sequence (Q13409 whole entry, looked up): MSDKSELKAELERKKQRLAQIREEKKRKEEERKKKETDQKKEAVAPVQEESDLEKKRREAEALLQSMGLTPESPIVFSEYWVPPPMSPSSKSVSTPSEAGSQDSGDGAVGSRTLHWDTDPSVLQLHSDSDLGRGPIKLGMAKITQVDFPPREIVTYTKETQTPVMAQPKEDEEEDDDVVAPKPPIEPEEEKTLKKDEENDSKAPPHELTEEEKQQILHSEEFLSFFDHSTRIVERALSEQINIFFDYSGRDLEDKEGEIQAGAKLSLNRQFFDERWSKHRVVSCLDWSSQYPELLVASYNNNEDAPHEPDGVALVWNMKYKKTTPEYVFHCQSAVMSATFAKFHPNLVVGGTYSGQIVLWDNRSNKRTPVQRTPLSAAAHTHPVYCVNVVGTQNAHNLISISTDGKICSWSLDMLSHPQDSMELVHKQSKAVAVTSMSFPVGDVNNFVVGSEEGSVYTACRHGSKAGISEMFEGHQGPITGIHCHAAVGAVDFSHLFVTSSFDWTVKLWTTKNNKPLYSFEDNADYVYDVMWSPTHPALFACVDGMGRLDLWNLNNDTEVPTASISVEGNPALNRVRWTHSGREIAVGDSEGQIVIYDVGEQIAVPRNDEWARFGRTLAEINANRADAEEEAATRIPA
UniProt Q9UJY4, sequence (Q9UJY4 whole entry, looked up): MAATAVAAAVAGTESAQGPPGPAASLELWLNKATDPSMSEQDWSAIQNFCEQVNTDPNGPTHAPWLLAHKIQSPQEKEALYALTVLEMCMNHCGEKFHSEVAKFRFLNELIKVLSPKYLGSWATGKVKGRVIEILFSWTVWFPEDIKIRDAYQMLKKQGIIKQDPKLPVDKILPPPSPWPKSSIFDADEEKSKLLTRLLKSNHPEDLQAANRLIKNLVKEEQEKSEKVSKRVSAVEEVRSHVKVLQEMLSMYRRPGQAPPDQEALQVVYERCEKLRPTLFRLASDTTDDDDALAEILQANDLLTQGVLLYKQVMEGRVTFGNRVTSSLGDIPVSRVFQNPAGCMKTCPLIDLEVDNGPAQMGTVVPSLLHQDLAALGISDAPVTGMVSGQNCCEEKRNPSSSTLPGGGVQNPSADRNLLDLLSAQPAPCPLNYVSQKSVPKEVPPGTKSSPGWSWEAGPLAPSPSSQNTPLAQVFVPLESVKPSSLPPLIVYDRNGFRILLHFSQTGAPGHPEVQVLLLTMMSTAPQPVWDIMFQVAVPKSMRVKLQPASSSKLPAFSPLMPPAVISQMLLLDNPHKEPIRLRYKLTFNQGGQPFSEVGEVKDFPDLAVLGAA
UniProt Q13347, sequence (Q13347 whole entry, looked up): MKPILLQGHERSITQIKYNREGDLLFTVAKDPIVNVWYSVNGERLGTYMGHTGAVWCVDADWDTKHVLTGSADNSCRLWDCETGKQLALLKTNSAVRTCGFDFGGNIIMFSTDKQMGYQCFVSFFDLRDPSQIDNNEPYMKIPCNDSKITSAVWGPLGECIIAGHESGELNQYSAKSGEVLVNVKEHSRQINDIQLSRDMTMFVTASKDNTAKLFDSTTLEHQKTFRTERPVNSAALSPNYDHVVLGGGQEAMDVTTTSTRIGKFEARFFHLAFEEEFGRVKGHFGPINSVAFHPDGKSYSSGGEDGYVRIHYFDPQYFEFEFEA
UniProt Q9NV70, sequence (Q9NV70 whole entry, looked up): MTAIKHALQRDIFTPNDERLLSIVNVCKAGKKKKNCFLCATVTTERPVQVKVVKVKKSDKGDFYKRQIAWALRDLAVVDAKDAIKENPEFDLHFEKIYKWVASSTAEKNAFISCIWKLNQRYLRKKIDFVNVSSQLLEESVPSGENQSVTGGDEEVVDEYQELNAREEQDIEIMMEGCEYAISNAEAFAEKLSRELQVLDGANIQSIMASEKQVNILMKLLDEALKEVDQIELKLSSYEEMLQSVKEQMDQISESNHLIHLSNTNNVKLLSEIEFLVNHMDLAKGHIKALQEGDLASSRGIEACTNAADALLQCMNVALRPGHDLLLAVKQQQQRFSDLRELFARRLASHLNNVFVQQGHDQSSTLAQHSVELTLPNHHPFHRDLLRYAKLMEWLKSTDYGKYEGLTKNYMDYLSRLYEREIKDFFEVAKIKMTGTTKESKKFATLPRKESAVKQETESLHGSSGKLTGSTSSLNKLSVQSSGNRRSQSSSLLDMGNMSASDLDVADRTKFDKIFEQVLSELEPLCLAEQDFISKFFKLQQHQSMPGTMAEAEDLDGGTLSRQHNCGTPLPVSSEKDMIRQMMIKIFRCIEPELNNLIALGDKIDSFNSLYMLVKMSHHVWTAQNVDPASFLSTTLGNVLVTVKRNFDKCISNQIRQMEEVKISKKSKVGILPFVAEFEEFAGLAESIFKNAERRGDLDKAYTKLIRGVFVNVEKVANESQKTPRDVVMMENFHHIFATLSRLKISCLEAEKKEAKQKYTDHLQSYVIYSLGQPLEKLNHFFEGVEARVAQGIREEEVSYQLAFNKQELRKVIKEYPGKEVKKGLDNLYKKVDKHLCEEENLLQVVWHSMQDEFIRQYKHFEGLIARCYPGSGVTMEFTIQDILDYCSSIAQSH
UniProt Q9BXW9, sequence (Q9BXW9 whole entry, looked up): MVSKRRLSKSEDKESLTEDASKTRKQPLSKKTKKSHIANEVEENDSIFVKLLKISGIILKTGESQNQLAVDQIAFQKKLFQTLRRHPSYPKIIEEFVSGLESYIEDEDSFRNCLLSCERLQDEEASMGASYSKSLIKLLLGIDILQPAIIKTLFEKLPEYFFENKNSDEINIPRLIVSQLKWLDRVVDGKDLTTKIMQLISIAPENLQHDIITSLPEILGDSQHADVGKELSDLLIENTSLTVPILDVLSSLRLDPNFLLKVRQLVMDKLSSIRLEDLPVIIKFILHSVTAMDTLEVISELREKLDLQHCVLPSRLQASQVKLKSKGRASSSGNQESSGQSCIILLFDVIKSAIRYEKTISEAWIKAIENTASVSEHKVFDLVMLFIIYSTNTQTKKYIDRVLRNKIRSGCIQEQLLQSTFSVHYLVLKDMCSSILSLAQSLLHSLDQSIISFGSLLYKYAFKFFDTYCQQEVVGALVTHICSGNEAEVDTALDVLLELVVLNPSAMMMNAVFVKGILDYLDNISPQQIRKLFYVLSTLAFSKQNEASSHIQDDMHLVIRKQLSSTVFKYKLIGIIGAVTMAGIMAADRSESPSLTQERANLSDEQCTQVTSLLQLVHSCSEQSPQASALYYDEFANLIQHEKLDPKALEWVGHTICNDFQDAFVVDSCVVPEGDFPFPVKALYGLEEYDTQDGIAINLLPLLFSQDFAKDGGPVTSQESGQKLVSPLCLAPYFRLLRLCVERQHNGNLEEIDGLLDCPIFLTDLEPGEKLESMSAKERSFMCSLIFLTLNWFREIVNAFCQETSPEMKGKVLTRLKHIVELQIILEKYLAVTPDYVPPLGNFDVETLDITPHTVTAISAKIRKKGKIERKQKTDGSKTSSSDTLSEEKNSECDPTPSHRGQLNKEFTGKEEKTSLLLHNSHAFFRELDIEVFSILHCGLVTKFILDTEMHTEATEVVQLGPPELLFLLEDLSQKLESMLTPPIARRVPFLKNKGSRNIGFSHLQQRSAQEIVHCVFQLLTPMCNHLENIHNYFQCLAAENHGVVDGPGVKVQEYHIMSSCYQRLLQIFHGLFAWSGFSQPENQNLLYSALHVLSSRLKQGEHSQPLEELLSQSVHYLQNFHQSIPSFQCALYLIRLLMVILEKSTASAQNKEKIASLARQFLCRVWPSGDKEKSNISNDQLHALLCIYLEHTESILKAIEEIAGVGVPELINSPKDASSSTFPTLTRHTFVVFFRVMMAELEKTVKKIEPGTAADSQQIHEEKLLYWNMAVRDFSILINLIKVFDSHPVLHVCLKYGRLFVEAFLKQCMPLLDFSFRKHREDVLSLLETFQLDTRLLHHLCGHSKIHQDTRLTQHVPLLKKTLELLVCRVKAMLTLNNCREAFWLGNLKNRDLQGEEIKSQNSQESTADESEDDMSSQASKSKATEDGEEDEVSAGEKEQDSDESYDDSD
UniProt Q9NX74, sequence (Q9NX74 whole entry, looked up): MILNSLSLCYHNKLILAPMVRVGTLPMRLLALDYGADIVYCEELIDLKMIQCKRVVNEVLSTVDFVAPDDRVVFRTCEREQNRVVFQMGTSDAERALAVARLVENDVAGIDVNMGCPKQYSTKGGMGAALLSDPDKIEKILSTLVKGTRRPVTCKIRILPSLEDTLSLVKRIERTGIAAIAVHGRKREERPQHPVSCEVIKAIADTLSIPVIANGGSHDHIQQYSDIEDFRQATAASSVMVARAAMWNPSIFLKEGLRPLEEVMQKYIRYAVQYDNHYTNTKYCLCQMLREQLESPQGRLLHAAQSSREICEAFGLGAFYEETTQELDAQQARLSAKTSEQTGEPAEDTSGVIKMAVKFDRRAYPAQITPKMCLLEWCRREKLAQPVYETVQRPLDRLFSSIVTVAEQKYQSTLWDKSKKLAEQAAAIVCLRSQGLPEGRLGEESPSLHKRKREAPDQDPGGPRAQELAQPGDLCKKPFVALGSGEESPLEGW
UniProt O43768, sequence (O43768 whole entry, looked up): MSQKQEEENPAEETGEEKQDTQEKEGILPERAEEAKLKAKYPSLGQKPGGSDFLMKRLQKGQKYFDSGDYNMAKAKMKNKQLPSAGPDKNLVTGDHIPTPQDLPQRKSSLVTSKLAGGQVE

Compound in the assay: C1COCCN1CCN2C3=CC=CC=C3N=C2NC(=O)C4=CC(=CC=C4)[N+](=O)[O-] [IRAK-1-4 Inhibitor I]
Put plainly: log2 fold change, soluble protein after heating vs DMSO (PISA); higher = thermal stabilisation; K562 lysate, 10 uM; active = over 0.2 and 3.5 SD of the protein, either way, in both replicates (recomputed). In a few lines:
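Log-two fold change in thermal stability relative to solvent controls is reported from duplicates. For each sample, crude K562 extract from dounce-homogenised pellets in PBS pH 7.4 with 1 mM MgCl2, at 1 mg/mL protein, was treated with 10 μM compound for 30 min. Aliquots heated for 3 min across 48°C-58°C were pooled, brought to 0.5% NP-40 at 4°C and cleared at 21,000xg for 90 min. The supernatant was quantified by TMTpro 16plex LC-MS/MS with channel sums equalised.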
Turning to FAU (UniProt E9PR30), the log2 fold change is 0.053 (inactive).
To FTSJ3 (UniProt Q8IY81) belongs -0.018 (inactive); to GALK1 isoform 2 (UniProt P51570), 0.042 (inactive).
Take FHOD1 (UniProt Q9Y613): the log2 fold change was -0.008 (inactive).
Turning to FNTB (UniProt P49356), the log2 fold change was -0.006 (inactive).
On to ETHE1 (UniProt O95571), for which the log2 fold change is -0.044 (inactive).
For the target GATAD2A isoform 3 (UniProt Q86YP4), the log2 fold change was -0.016 (inactive).
In the case of DYNC1I2 isoform 2 (UniProt Q13409), the log2 fold change is 0.01 (inactive).
To EIF3I (UniProt Q13347) belongs -0.039 (inactive); to ENSA isoform 3 (UniProt O43768), -0.004 (inactive); to GDPD1 (UniProt Q8N9F7), 0.038 (inactive).
EEF1A1, A0A087WVQ9: the log2 fold change is 0.03 (inactive).
In the case of FAM98A (UniProt Q8NCA5), the log2 fold change was -0.04 (inactive).
Regarding GEMIN5 (UniProt Q8TEQ6), the log2 fold change was -0.025 (inactive).
For the target FXR2 (UniProt P51116), the log2 fold change was -0.075 (inactive).
Consider ENO1 isoform 2 (UniProt P06733), for which the log2 fold change was 0.015 (inactive).
Turning to GABPB1 (UniProt Q06547), the log2 fold change was -0.042 (inactive).
As for GABPB1 isoform 3 (UniProt Q06547), the log2 fold change is 0.078 (inactive).
As for EIF2B4 (UniProt Q9UI10), the figure is 0.118 (inactive).
As for FYN (UniProt P06241), the log2 fold change is -0.145 (inactive).
On to DUS2 (UniProt Q9NX74), for which the log2 fold change is -0.004 (inactive).
Take FBXO45 (UniProt P0C2W1): the log2 fold change is -0.043 (inactive).
To EP400 isoform 5 (UniProt Q96L91) belongs -0.005 (inactive); to ECI2 (UniProt O75521), 0.054 (inactive).
To FBLL1 (UniProt A6NHQ2) belongs -0.004 (inactive); to FADS3 (UniProt Q9Y5Q0), -0.097 (inactive); to FANCD2 isoform 1 (UniProt Q9BXW9), 0.036 (inactive).
For the target DYRK1A (UniProt Q13627), the log2 fold change is -0.046 (inactive).
On to GGA2 (UniProt Q9UJY4), for which the log2 fold change is 0.01 (inactive).
Take DYNC1I2 isoform 5 (UniProt Q13409): the log2 fold change was 0.018 (inactive).
To EXOC1 (UniProt Q9NV70) belongs -0.011 (inactive).
For FAM83A (UniProt Q86UY5), the log2 fold change was 0.019 (inactive).
Turning to DST (UniProt Q03001), the log2 fold change is 0.04 (inactive).
For the target GCN1 (UniProt Q92616), the log2 fold change is 0.008 (inactive).
As to FDX2 (UniProt Q6P4F2), the log2 fold change is 0.05 (inactive).
For ENO1, A0A2R8YEM5, the log2 fold change was -0.031 (inactive).
